PubChem BioAssay (EPA / NIEHS)
Values joined by “and” are separate entries in the source; they are usually repeats but may differ in a detail not shown here. Identical values can stand only once. Records with an inconclusive call do not appear. A structure can be active in one record and inactive in another. Active and inactive are the calls of the source. Rule for the calls, unless noted: active = hit-call score of the fitted dose curve at least 0.9, where 1 is the maximum; inconclusive = response in the unintended direction; inactive = score below 0.9.

What was measured:
[1] = molecular target: human CYP2C9, CYP2C9 (gene 1559) (UniProt P11712); experiment: NVS_ADME_hCYP2C9: NovaScreen (NVS) CYP450-related Enzyme Activity (ADME) Assay for human CYP2C9 (AID 2283108)
How it was run: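 Cell-free assay of recombinant human CYP2C9 produced in Sf9 cells, with enzyme activity read by fluorescence intensity 0.75 h after compound addition. Loss of signal versus an acetonitrile negative control indicates inhibition. Primary screen used 10 uM in duplicate; actives were retested in concentration series.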

[2] = molecular target: Cytochrome P450 3A4 (Homo sapiens) (UniProt P08684); experiment: NVS_ADME_hCYP3A4: NovaScreen (NVS) CYP450-related Enzyme Activity (ADME) Assay for human CYP3A4 (AID 2283110)
How it was run: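 Cell-free assay using insect-cell-expressed human CYP3A4 with a fluorogenic substrate; fluorescence intensity was read 0.33 hour after dosing. Loss of signal relative to acetonitrile vehicle indicated inhibition. Primary single-concentration screen at 10 uM, in duplicate, then concentration series.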

[3] = molecular target: Cytochrome P450 2C19 (Homo sapiens) (UniProt P33261); experiment: NVS_ADME_hCYP2C19: NovaScreen (NVS) CYP450-related Enzyme Activity (ADME) Assay for human CYP2C19 (AID 2283113);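 note: potency for inhibition seen as loss of fluorescent signal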
How it was run: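 Biochemical CYP2C19 inhibition screen: insect-cell recombinant protein plus fluorescent substrate, 1 h, fluorescence intensity. Acetonitrile defined baseline activity. Single 10 uM concentration in duplicate, with concentration-response follow-up for actives.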

rat CYP2B1, gene 24300 = experiment: NVS_ADME_rCYP2B1: NovaScreen (NVS) CYP450-related Enzyme Activity (ADME) Assay for rat CYP2B1 (AID 2283117)
How it was run: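 Recombinant rat CYP2B1 with fluorogenic substrate, read at 0.75 h. Primary screen in duplicate at 10 uM; compounds meeting threshold (e.g., 30% inhibition) re-run in concentration-response up to 20 uM. Fitted against acetonitrile control.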

[4] = molecular target: rat CYP2C11, Cyp2c11 (gene 29277) (UniProt P08683); experiment: NVS_ADME_rCYP2C11: NovaScreen (NVS) CYP450-related Enzyme Activity (ADME) Assay for rat CYP2C11 (AID 2283118)
How it was run: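 Cell-free recombinant rat enzyme with fluorescent substrate; readout 0.33 h after dosing, loss of signal versus acetonitrile control. Initial duplicate single-point at 10 uM; actives rerun in concentration series.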

rat CYP2C6, gene 293989 = experiment: NVS_ADME_rCYP2C6: NovaScreen (NVS) CYP450-related Enzyme Activity (ADME) Assay for rat CYP2C6 (AID 2283120)
How it was run: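 Cell-free recombinant rat CYP2C6 with fluorogenic substrate, read by fluorescence 1 h after dosing; acetonitrile as negative control. Primary screen at 10 uM in duplicate, actives then in concentration-response up to 20 uM.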

rat CYP3A1, gene 25642 = experiment: NVS_ADME_rCYP3A1: NovaScreen (NVS) CYP450-related Enzyme Activity (ADME) Assay for rat CYP3A1 (AID 2283126)
How it was run: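 Cell-free recombinant CYP assay with fluorescent substrate, read 0.5 h after dosing. Screened at 10 uM in duplicate, hits at up to 20 uM in concentration-response; loss of signal versus acetonitrile baseline.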

[5] = molecular target: rat CYP3A2, Cyp3a2 (gene 266682) (UniProt P05183); experiment: NVS_ADME_rCYP3A2: NovaScreen (NVS) CYP450-related Enzyme Activity (ADME) Assay for rat CYP3A2 (AID 2283128)
How it was run: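 Cell-free rat CYP3A2 enzyme assay with fluorescent substrate, read 0.5 h after dosing. Primary duplicate screen at 10 uM; actives run in concentration-response up to 20 uM, relative to acetonitrile baseline.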

[6] = molecular target: human Caspase 5 (CASP5), CASP5 (gene 838) (UniProt P51878); experiment: NVS_ENZ_hCASP5: NovaScreen (NVS) Enzymatic Assay for human Caspase 5 (CASP5) (AID 2283137)
How it was run: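 Recombinant E. coli-expressed human caspase 5 in a cell-free enzyme assay; fluorescence intensity read 2 hours after chemical dosing. Single-concentration duplicate screen at 25 uM, then concentration-response up to 50 uM for hits; DMSO negative control.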

[7] = molecular target: human Beta-secretase (BACE), BACE1 (gene 23621) (UniProt P56817); experiment: NVS_ENZ_hBACE: NovaScreen (NVS) Enzymatic Assay for human Beta-secretase (BACE) (AID 2283140);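 note: hits are inhibitors that reduce fluorescent substrate signal versus DMSO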
How it was run: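 Cell-free fluorescence-intensity assay of recombinant BACE1 expressed in SF9 cells, read 1 hour after dosing. Loss of signal indicates reduced protease activity, fitted relative to DMSO negative control. Primary screen at 25 uM in duplicate; actives followed in concentration series.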

[8] = molecular target: rat CYP2A1, Cyp2a1 (gene 24894) (UniProt P11711); experiment: NVS_ADME_rCYP2A1: NovaScreen (NVS) CYP450-related Enzyme Activity (ADME) Assay for rat CYP2A1 (AID 2283114; active = hit-call score of the fitted dose curve at least 0.9, where 1 is the maximum; inactive = score below 0.9)
How it was run: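 Recombinant rat CYP2A1, cell-free, fluorogenic substrate turnover read by fluorescence intensity 0.75 h after dosing. Primary screen at 10 uM in duplicate; actives rerun as concentration-response up to 20 uM; loss of signal versus acetonitrile control.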

[9] = molecular target: rat CYP2A2, Cyp2a2 (gene 24895) (UniProt P15149); experiment: NVS_ADME_rCYP2A2: NovaScreen (NVS) CYP450-related Enzyme Activity (ADME) Assay for rat CYP2A2 (AID 2283116)
How it was run: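 Cell-free recombinant rat CYP2A2 activity with fluorogenic substrate, fluorescence read 0.2 h after dosing. Chemicals screened at 10 uM in duplicate, hits then run in concentration-response up to 20 uM; signal loss versus acetonitrile baseline.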

[10] = molecular target: rat CYP2C12, Cyp2c12 (gene 25011) (UniProt P11510); experiment: NVS_ADME_rCYP2C12: NovaScreen (NVS) CYP450-related Enzyme Activity (ADME) Assay for rat CYP2C12 (AID 2283119)
How it was run: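 Cell-free recombinant rat CYP2C12 activity read by fluorescence 0.5 h after dosing; loss of signal versus acetonitrile control. Primary screen in duplicate at 10 uM; actives then run in concentration-response format.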

[11] = molecular target: rat CYP2C13, Cyp2c13 (gene 171521) (UniProt P20814); experiment: NVS_ADME_rCYP2C13: NovaScreen (NVS) CYP450-related Enzyme Activity (ADME) Assay for rat CYP2C13 (AID 2283121)
How it was run: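 Recombinant rat CYP2C13 with fluorogenic substrate, 0.75 h cell-free incubation; primary screen in duplicate at 10 uM, actives followed in concentration series. Fluorescence loss relative to acetonitrile control indicates inhibition.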

[12] = molecular target: human Caspase 10 (CASP10), CASP10 (gene 843) (UniProt Q92851); experiment: NVS_ENZ_hCASP10: NovaScreen (NVS) Enzymatic Assay for human Caspase 10 (CASP10) (AID 2283133)
How it was run: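 Recombinant human caspase-10 from E. coli, cell-free fluorogenic substrate assay read 1 h after dosing. Primary duplicate screen at 25 uM; hits (e.g. ≥30% inhibition) run singly in concentration-response up to 50 uM, normalised to DMSO.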

[13] = molecular target: human AKT serine/threonine Kinase 1 (AKT1), AKT1 (gene 207) (UniProt P31749); experiment: NVS_ENZ_hAKT1: NovaScreen (NVS) Enzymatic Assay for human AKT serine/threonine Kinase 1 (AKT1) (AID 2283138)
How it was run: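 Cell-free recombinant enzyme with substrate; activity read by fluorescence intensity after electrophoretic mobility shift separating substrate from product, 1 h after dosing. Single-concentration duplicates at 25 uM, then singleton concentration-response up to 50 uM; loss of signal versus DMSO.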

[14] = molecular target: human Acetylcholinesterase (AChE), ACHE (gene 43) (UniProt P22303); experiment: NVS_ENZ_hAChE: NovaScreen (NVS) Enzymatic Assay for human Acetylcholinesterase (AChE) (AID 2283129)
How it was run: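 Cell-free colorimetric enzyme-activity assay; compounds read 0.33 hour after dosing, loss of signal vs DMSO baseline. Primary screen in duplicate at 25 uM single concentration, with active compounds retested in concentration series.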

Caspase-3 (Homo sapiens) = Caspase-3 (Homo sapiens) (UniProt P42574); experiment: NVS_ENZ_hCASP3: NovaScreen (NVS) Enzymatic Assay for human Caspase 3 (CASP3) (AID 2283139)
How it was run: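 Recombinant human caspase-3 from E. coli with a fluorogenic substrate, read by fluorescence 1 h after dosing. Primary screen in duplicate at 25 uM. Actives (for example ≥30% inhibition) rerun as concentration-response up to 50 uM.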

[15] = molecular target: human CYP4F12, CYP4F12 (gene 66002) (UniProt Q9HCS2); experiment: NVS_ADME_hCYP4F12: NovaScreen (NVS) CYP450-related Enzyme Activity (ADME) Assay for human CYP4F12 (AID 2283111)
How it was run: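 Cell-free fluorescence assay of recombinant human CYP4F12 activity on a specific substrate, read 0.5 h after dosing. Primary screen in duplicate at 10 uM, then concentration series for actives; loss of signal fitted against acetonitrile negative control.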

[16] = molecular target: human AMP-activated Protein Kinase, alpha 1 (AMPKa1), PRKAA1 (gene 5562) (UniProt Q13131); experiment: NVS_ENZ_hAMPKa1: NovaScreen (NVS) Enzymatic Assay for human AMP-activated Protein Kinase, alpha 1 (AMPKa1) (AID 2283130)
How it was run: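 Recombinant human AMPKα1 activity was measured cell-free by fluorescent substrate conversion with electrophoretic mobility-shift separation, 1 h after dosing. Duplicate single-point screening was at 25 uM; actives (≥30% inhibition) were retested in concentration-response up to 50 uM.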

Measured: AC50

Sequence of rat CYP2A2, Cyp2a2 (gene 24895) (P15149 whole entry, looked up): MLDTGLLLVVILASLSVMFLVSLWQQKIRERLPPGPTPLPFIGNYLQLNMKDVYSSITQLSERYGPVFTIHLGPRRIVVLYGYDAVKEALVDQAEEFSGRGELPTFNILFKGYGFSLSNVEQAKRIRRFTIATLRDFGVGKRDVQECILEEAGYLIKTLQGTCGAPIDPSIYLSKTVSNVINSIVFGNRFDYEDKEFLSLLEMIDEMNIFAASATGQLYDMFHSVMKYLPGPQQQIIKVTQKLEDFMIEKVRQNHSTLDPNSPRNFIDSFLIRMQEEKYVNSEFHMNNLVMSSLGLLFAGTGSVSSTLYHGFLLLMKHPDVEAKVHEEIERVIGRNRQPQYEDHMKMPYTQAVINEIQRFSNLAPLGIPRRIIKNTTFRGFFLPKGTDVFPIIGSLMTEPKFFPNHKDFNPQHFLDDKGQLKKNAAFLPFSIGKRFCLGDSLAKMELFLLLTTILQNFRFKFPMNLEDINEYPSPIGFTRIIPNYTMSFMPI
Sequence of human CYP2C9, CYP2C9 (gene 1559) (P11712 whole entry, looked up): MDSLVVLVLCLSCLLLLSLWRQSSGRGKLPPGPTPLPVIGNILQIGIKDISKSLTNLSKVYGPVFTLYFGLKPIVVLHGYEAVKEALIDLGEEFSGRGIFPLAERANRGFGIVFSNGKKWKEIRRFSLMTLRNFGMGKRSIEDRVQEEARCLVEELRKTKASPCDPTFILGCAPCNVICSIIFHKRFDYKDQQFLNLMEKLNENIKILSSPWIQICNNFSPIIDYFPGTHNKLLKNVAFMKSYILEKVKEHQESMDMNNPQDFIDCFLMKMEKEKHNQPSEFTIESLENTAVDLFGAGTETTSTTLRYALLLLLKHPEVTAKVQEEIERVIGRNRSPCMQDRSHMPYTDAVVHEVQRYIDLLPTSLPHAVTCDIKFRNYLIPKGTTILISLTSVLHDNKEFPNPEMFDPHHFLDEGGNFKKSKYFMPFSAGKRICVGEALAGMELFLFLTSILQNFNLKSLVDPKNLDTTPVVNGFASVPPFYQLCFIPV
Sequence of human Caspase 5 (CASP5), CASP5 (gene 838) (P51878 whole entry, looked up): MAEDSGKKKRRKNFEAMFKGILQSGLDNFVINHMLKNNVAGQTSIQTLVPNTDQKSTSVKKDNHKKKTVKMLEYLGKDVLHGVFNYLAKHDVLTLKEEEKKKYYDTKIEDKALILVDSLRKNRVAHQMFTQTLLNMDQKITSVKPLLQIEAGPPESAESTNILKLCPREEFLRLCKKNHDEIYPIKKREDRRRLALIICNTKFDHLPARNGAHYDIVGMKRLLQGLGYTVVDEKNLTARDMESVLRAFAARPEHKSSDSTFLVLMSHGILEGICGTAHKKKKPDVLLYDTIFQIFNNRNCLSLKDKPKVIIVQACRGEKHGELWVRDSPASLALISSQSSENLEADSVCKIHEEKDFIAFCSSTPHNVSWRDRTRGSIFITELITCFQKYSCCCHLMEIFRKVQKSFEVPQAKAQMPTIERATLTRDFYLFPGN
Sequence of human Beta-secretase (BACE), BACE1 (gene 23621) (P56817 whole entry, looked up): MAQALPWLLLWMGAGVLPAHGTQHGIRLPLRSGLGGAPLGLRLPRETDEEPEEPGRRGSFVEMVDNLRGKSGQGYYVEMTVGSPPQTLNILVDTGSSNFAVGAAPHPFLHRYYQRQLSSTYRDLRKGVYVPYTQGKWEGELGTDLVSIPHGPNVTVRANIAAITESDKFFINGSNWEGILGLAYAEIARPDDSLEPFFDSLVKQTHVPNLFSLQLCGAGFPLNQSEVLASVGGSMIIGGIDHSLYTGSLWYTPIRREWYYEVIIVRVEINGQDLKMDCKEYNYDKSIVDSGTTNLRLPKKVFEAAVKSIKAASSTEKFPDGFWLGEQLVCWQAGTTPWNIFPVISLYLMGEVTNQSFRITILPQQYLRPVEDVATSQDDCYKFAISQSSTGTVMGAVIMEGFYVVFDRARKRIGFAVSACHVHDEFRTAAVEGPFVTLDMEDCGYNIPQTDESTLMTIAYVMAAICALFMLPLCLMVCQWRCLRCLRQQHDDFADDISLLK
Sequence of rat CYP2A1, Cyp2a1 (gene 24894) (P11711 whole entry, looked up): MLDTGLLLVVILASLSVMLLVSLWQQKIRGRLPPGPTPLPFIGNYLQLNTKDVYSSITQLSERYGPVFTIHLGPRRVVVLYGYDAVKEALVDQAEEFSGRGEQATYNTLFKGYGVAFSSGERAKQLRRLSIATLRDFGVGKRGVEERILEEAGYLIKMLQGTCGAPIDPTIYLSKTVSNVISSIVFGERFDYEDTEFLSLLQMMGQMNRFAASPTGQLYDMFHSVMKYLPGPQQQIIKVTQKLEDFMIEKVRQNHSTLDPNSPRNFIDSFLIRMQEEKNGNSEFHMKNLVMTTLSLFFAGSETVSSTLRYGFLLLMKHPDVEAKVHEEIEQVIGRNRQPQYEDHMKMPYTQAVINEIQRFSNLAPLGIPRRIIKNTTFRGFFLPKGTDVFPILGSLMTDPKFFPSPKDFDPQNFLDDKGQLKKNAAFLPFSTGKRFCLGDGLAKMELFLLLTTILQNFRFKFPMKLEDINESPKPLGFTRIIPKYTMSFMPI
Sequence of rat CYP3A2, Cyp3a2 (gene 266682) (P05183 whole entry, looked up): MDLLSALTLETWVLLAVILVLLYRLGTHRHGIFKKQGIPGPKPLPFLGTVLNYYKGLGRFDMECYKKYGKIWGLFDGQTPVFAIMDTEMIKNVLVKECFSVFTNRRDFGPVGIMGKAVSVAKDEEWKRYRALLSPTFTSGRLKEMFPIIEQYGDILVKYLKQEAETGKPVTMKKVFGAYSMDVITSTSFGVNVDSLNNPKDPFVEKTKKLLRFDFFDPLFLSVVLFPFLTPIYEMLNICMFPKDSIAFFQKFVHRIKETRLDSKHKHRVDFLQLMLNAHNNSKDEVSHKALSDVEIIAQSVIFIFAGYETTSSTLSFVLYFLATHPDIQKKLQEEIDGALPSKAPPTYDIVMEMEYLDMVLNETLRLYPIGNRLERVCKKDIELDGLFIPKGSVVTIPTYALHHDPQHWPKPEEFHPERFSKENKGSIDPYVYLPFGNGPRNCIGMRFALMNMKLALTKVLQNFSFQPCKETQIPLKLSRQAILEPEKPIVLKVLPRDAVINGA
Sequence of Cytochrome P450 3A4 (Homo sapiens) (P08684 whole entry, looked up): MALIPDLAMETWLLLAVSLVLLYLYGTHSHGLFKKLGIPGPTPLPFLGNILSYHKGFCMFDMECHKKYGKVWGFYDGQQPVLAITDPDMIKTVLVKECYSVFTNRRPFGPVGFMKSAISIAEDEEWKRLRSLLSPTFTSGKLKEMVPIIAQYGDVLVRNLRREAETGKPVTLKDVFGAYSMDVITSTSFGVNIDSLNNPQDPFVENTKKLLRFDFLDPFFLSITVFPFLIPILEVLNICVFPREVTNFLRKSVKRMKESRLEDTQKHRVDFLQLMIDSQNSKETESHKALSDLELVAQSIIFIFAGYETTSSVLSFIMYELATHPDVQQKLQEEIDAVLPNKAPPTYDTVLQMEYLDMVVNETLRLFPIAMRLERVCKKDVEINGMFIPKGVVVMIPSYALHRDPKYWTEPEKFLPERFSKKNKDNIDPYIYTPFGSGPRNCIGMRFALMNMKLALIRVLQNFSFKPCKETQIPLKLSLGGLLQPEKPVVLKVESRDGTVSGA
Sequence of rat CYP2C11, Cyp2c11 (gene 29277) (P08683 whole entry, looked up): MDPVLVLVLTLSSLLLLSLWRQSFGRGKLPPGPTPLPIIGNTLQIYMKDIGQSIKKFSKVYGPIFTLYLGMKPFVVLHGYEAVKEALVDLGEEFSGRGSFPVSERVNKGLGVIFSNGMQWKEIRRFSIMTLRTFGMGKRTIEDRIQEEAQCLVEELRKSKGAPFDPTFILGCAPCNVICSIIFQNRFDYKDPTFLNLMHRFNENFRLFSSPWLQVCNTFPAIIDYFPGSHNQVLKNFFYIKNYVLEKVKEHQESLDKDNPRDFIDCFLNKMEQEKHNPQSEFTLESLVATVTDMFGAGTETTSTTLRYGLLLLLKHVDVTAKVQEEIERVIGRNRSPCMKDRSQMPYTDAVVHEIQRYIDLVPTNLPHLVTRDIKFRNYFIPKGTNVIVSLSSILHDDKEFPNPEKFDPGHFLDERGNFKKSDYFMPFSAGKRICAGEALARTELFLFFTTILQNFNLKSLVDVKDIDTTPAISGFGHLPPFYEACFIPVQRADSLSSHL
Sequence of human Acetylcholinesterase (AChE), ACHE (gene 43) (P22303 whole entry, looked up): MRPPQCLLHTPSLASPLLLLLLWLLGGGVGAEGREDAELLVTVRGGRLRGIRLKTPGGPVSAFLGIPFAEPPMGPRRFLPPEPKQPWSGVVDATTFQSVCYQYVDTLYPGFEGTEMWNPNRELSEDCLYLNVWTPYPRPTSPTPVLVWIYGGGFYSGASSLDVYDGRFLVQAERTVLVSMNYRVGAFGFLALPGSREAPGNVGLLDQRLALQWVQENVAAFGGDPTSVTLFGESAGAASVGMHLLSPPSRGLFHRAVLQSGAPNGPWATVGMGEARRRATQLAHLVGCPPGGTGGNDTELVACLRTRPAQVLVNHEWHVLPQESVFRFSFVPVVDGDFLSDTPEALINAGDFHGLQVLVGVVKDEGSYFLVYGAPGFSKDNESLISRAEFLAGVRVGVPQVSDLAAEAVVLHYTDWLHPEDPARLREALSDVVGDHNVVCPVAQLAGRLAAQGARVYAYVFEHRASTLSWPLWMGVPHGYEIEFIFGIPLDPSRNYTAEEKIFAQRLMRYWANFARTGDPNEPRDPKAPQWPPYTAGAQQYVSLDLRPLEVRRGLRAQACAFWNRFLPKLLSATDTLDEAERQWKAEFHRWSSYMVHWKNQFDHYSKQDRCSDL
Sequence of Caspase-3 (Homo sapiens) (P42574 whole entry, looked up): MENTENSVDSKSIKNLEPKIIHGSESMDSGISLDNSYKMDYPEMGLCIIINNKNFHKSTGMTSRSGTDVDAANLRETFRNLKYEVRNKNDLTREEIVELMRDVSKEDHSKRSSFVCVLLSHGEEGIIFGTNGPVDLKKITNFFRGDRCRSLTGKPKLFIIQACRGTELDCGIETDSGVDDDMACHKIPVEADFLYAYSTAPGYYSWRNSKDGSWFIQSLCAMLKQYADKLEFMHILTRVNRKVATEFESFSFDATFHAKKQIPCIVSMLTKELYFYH

O=C1C2(Cl)C3(Cl)C4(Cl)C(Cl)(Cl)C5(Cl)C3(Cl)C1(Cl)C5(Cl)C24Cl (stereo unspecified)
active: [1] 82.1 nM and 2.8 µM and 487 nM | [3] 458 nM and 1.44 µM and 374 nM | rat CYP2B1, gene 24300 1.61 µM and 5.98 µM | [4] 193 nM and 1.16 µM and 250 nM | rat CYP2C6, gene 293989 7.93 µM and 5.36 µM | rat CYP3A1, gene 25642 6.55 µM and 3.69 µM | [5] 3.98 µM and 7.08 µM and 1.19 µM
inactive: [2] | rat CYP2B1, gene 24300 | [6] | [7]

CC12CC1(C)C(=O)N(c1cc(Cl)cc(Cl)c1)C2=O (stereo unspecified)
active: [8] 0.881 µM | [9] 4.98 µM
inactive: [2]

CC1(C)CCC(Cc2ccc(Cl)cc2)C1(O)Cn1cncn1 (stereo unspecified)
active: [1] 0.419 µM | [2] 2.75 µM | [3] 0.304 µM | [8] 2.5 µM | [9] 0.0404 µM | rat CYP2B1, gene 24300 385 nM | [4] 121 nM | [10] 5.15 µM | [11] 1.17 µM

O=C(O)C(F)(F)C(F)(F)C(F)(F)C(F)(F)C(F)(F)C(F)(F)C(F)(F)C(F)(F)C(F)(F)C(F)(F)F
active: [1] 1.58 µM | [3] 16.2 µM | [6] 3.6 µM | [13] 1.59 µM | [7] 1.51 µM
inactive: [12]

COc1cc(-c2ccc(N)c(OC)c2)ccc1N
active: [1] 7.03 µM | [3] 3.49 µM and 2.33 µM | [14] 13.8 µM | [7] 16.4 µM

ClC1(Cl)C2(Cl)C3(Cl)C4(Cl)C(Cl)(Cl)C5(Cl)C3(Cl)C1(Cl)C5(Cl)C24Cl (stereo unspecified)
inactive: [13]

Nc1ncc([N+](=O)[O-])s1
active: [6] 9.06 µM

O=[N+]([O-])c1ccc(O)c([N+](=O)[O-])c1
inactive: Caspase-3 (Homo sapiens)

CCOC(=O)Nc1cccc(OC(=O)Nc2ccccc2)c1
active: [8] 6.84 µM | [10] 10 µM | [11] 10.4 µM

BrCCBr
inactive: [9]

COc1cc2c(cc1OC)[C@@]13CCN4CC5=CCO[C@H]6CC(=O)N2[C@H]1[C@H]6[C@H]5C[C@H]43
active: [7] 6.44 µM

COP(=S)(OC)Oc1ccc(Sc2ccc(OP(=S)(OC)OC)cc2)cc1
active: [1] 505 nM and 5.52 µM | [3] 4.32 µM and 1.06 µM | [4] 8460 nM | rat CYP2C6, gene 293989 2.96 µM | rat CYP3A1, gene 25642 9.92 µM | [7] 2.51 µM

CC(C)(c1ccccc1)c1ccc(O)c(C(C)(C)c2ccccc2)c1
inactive: [2]

CC(=O)[O][Hg][c]1ccccc1
active: [1] 9.85 µM | [2] 1.28 µM | [15] 1.9 µM | [3] 1.04 µM | [14] 40 µM | [16] 14 µM | [6] 1.8 µM | Caspase-3 (Homo sapiens) 25 µM
